An excerpt weighted towards active compounds, which were near 3.5% of everything screened.
Pf apPOL inh: Pf-apPOL DNA polymerase inhibition; Recombinant Pf-apPOL, molecular beacon fluorescence, 1.5 h; inhibition, % at 10 µM; 210,000 compounds, 0.25% hits
mHTT CaM bind: mHTT-calmodulin interaction abrogation. AID 1671202. AlphaScreen His-mHTT/GST-CaM binding, luminescence. 190,000 compounds, 3.6% hits. inhibition, % at 15 µM. P42858;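 further: 0% = both proteins with DMSO and 100% = one protein alone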
An asterisk follows results filed as active; x = no result shown. No stated cut-off is given here; in the data, active means inhibition above about 50%; inactive means the rest.

SMILES	Pf apPOL inh	mHTT CaM bind
O=C(Cc1csc(NC(=O)C2CCCC2)n1)Nc1nc(-c2cccnc2)cs1	-8.7	-17.0
CC(=O)c1cccc(NC=C2C(=O)OC(C)(C)OC2=O)c1	8.1	3.0
CC1(C)CC(=O)C2=C(C1)Nc1nc(-c3ccccc3)nn1C2c1ccccc1 (stereo unspecified)	-2.0	43.0
COc1ccc(NC(=O)c2cc3c(CO)cnc(C)c3oc2=Nc2ccc(C)c(F)c2)c(OC)c1	-3.7	7.0
COc1cc(-c2nc(-c3ccsc3)c(-c3ccccc3)[nH]2)cc(OC)c1O	-7.2	87.0*
CCN(Cc1ccccc1)c1cc2c(c3c1ccn3C)C1CCC2O1 (stereo unspecified)	0.3	12.1
O=C(CCC1CCCC1)N1CCC(Nc2cccnc2)C1 (stereo unspecified)	67.0*	-1.8
CCCCCCN1C[C@@H](O)[C@H](n2cc(C3CC3)nn2)C[C@@H]1c1ccc(Cl)cc1	-7.7	-4.5
CC1(C)Cc2c(c(N3CCOCC3)nc3sc4c(NCC5CCCO5)nnnc4c23)CO1 (stereo unspecified)	-3.7	7.0
COc1ccc(-c2ncc(NC(=O)C3CCC3)cn2)cc1	0.0	-13.1
COc1cc(OC)c2ccc(=O)oc2c1C(CCN1CCCC(C)C1)c1ccc2c(c1)OCO2 (stereo unspecified)	-7.5	16.7
O=C(OC1Cc2c(O)cc(O)cc2OC1c1cc(O)c(O)c(O)c1)c1cc(O)c(O)c(O)c1 (stereo unspecified)	53.7*	x
O=C(NCCc1ccccc1)C1CCN(Cc2ccccc2)CC1	9.3	-0.7
CC(CCc1ccc(O)cc1)Nc1ccc2[nH]ncc2c1 (stereo unspecified)	0.6	40.1
CC1(C)C2CCC3(C)OC(=O)N(N1c1ccccc1)C23C (stereo unspecified)	-2.2	0.0
CCC(=O)NC(c1ccccc1OC)c1cc(Cl)c2cccnc2c1O (stereo unspecified)	2.4	87.0*
COc1ccc(-c2nc(NCc3ccc(F)cc3)c3ccccc3n2)cc1OC	-3.7	87.0*
CC1C(=O)N2CCCc3cc(NC(=O)COc4ccc5ccccc5c4)cc1c32 (stereo unspecified)	-12.3	51.5*
O=C(NCc1ccccc1)c1ccc2nc(-c3ccccn3)c(-c3ccccn3)nc2c1	2.1	6.2
Cc1ccc(OCC2C[N+]34CCO[B-]3(OCC4)O2)cc1 (stereo unspecified)	-5.9	-4.0
COc1ccc(N=c2scc(-c3ccc4c(c3)OCCO4)n2CCO)cc1	-1.8	53.0*
CCn1cc(C2=CCN(C(=O)NCc3cccc(F)c3)CC2)c2cccnc21	-2.8	13.3
COc1ccccc1/C=C1/SC(=Nc2ccccc2Cl)NC1=O	-1.9	20.0
COc1cc(/C=C2\C(=O)NN(c3ccc(C)c(C)c3)C2=O)cc(Cl)c1OC	-6.5	58.0*
COc1ccc(C2SCCN2S(=O)(=O)c2ccc([N+](=O)[O-])cc2)cc1 (stereo unspecified)	12.1	-6.0
SMILES	Pf apPOL inh	mHTT CaM bind
CC1CN(c2ccc([N+](=O)[O-])cc2Cl)CCN1C(=O)c1ccccc1 (stereo unspecified)	1.0	29.7
Cc1cc2n(n1)CCC(=O)N2CCCC(=O)NCc1ccco1	-0.4	-3.0
O=C(O)c1cc2ncccn2n1	51.5*	-1.0
COc1ccc2c(c1)CN(c1ccc(Cl)cc1)CO2	-8.1	51.0*
COc1ccc(/C=C2/SC(=Nc3ccccc3Cl)NC2=O)c(OC)c1	0.4	46.0
O=C(CCC(=O)N1CC2CCCN2c2ccccc21)NCCc1ccc(Cl)cc1 (stereo unspecified)	-1.3	74.8*
CC1=NN(c2ccccc2)C(=O)/C1=C/c1ccccc1	-4.8	17.0
COc1cc(CN2CCC(C(=O)N3CCCC3)CC2)ccc1OCc1ccccc1	6.6	3.6
COc1ccc(CCNC(=O)c2cnn3c(C)c(Cc4cc(C)ccc4C)c(C)nc23)cc1OC	-6.4	53.0*
Cc1ccc(N2C(=O)CC(Sc3ccccn3)C2=O)cc1 (stereo unspecified)	7.5	-2.0
Cc1ccc(NC(=O)NC2OC(=O)C(Br)=C2Br)cc1 (stereo unspecified)	-6.9	2.0
OCCN(CCO)CC(O)Cn1c2ccc(Cl)cc2c2cc(Cl)ccc21 (stereo unspecified)	-0.1	100.2*
OC(COCC12CC3CC(CC(C3)C1)C2)CN1CCN(Cc2ccccc2)CC1 (stereo unspecified)	1.8	24.6
CN(C)c1ccc(CNC(=O)CCC(=O)N2CCCn3nc(-c4cccn4C)cc32)cc1	-0.7	73.8*
CN(C)CCNC(=O)C1CCN(c2nc3ccc(-c4cccnc4)nc3s2)CC1	-2.4	0.4
O=C(O)c1cc(Cl)c(Cl)cc1C(=O)Nc1cccnc1	54.7*	-5.0
O=C1C=CC(=NS(=O)(=O)c2ccc(F)cc2)c2ccccc21	-4.0	100.0*
CCCCCCN1C[C@@H](n2cc(-c3ccc(F)cc3)nn2)[C@H](O)C[C@@H]1c1ccc(OC)cc1	-7.1	3.7
O=C(Nc1ccc(F)cc1)N1CCN(Cc2ccccc2)CC1	0.1	x
CCNC(=O)C1Cc2ccccc2N2CCN(c3ccccc3OC)CC12 (stereo unspecified)	0.6	9.1
COc1ccc(OC)c(-c2cc3ccc(OCC=C(C)C)cc3oc2=O)c1	-4.8	-12.9
COc1ccc(C(=O)Oc2ccc3c(=O)c(-c4ccc(OC)c(OC)c4)c(C)oc3c2)cc1OC	2.0	-1.6
O=C1CSC(c2cn(-c3ccccc3)nc2-c2ccc(Cl)cc2)N1Cc1ccco1 (stereo unspecified)	-6.0	90.0*
COc1ccc(C=Nc2c(-c3ccco3)nc3ccccn23)cc1OC	-6.5	33.0
CCCCN(C)S(=O)(=O)c1ccc(C(=O)N=c2sc3cc(OC)ccc3n2C)cc1	-0.6	-5.0
SMILES	Pf apPOL inh	mHTT CaM bind
O=C(c1ccco1)N1CCCC1c1nc(-c2cccc(C(F)(F)F)c2)no1 (stereo unspecified)	-4.2	14.4
Nc1sc2c(c1-c1nn[nH]n1)CCCC2	x	90.1*
COc1ccc(NS(=O)(=O)N(C)C)c(OC)c1	-5.0	20.9
CC(=O)Nc1ccc(S(=O)(=O)Nc2ccc(S(=O)(=O)Nc3ccccc3)cc2)cc1	3.6	4.3
N#Cc1c(N=Cc2cccnc2)sc2c1CCCC2	-4.8	55.0*
COc1ccc(CCN2C(=S)NC3c4cc([N+](=O)[O-])ccc4OC2(C)C3C)cc1OC (stereo unspecified)	0.4	60.6*
CCOC(=O)Oc1c(Cl)cc2oc(=O)sc2c1Br	-0.2	54.0*
C=CCOc1ccc(C(=O)Nc2ccccn2)cc1	-5.4	-6.7
COc1ccc(N2CCN(CC(O)COc3ccc(Cl)c(C)c3)CC2)cc1 (stereo unspecified)	-1.4	82.7*
COc1cccc(C(=O)N2CCC(c3noc(-c4cccc(OC)c4)n3)CC2)c1	-2.3	6.1
